MCF10A rereplic = induces DNA re-replication in MCF 10a normal breast cells; Potency, µM (top dose mostly 46.1 µM), for the others: at the highest dose activity, positive = re-replication, usual class: activators; MCF 10A DNA re-replication, Hoechst nuclear intensity, 48 h; 350,000 tested, 2.9% active; note: % of control where 0% means no effect; nearly all actives have a fitted effect of over 50% in size
TSG101-PTAP inh = blocks PTAP/TSG101 interaction to inhibit HIV-1 budding | Q99816 | Fluorescence polarization, FITC-PTAP peptide / Tsg101 binding | Potency, µM (titrated, usually from 115 µM), for the others: top-dose activity change, negative = inhibition, usual class: inhibitors | 340,000 tested, under 10 active; active = well fitted inhibition curve with a large enough effect in the main read-out, with a control signal flat, not every such curve was filed as active; inconclusive = small, poorly fitted or top-dose-only effect, or effect the other way, or a change in a side signal; inactive = no such curve, though single readings can be large or run the other way; note: % of control where 0% means no effect
Target sequence (Q99816 whole entry, looked up): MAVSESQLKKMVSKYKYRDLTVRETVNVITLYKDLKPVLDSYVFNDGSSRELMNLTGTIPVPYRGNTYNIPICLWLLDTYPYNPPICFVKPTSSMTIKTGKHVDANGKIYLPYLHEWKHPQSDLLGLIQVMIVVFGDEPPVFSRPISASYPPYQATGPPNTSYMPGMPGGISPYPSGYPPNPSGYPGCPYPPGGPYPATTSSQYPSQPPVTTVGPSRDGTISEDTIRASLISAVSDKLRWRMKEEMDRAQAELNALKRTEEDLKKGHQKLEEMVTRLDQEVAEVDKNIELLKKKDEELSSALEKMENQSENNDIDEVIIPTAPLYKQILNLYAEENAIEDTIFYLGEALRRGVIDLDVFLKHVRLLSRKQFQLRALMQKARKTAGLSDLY
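FP read-out: FITC-PTAP peptide, 50 nM final, binding Tsg101 binding domain, 10 uM final; 20 min, r.t.; 10 mM HEPES pH 7.5, 0.15 M NaCl, 0.01% Tween 20, 3 mM EDTA, 0.1 mM TCEP.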
KB-3-1 cytotox = KB-3-1 parental cell cytotoxicity; Potency, µM (top dose mostly 46.1 µM), hits mostly cytotoxic; 400,000 tested, 1.4% active; KB-3-1 viability, CellTiter-Glo ATP luminescence, 72 h; note: % is set by controls: 0 for no effect and ±100 for the full control effect; nearly all actives have a fitted effect of over 60% in size
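Parental KB-3-1 viability, qHTS format: 72 h compound exposure, 37 °C; CellTiter-Glo; media-only wells and DMSO plates as controls; concentration-effect fits on corrected data.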
KB-V1 MDR tox = KB-V1 MDR subline cytotoxicity; KB-V1 MDR cells viability, CellTiter-Glo, 72 h; Potency, µM (top dose mostly 46.1 µM), hits mostly cytotoxic; 400,000 tested, 3.4% active; note: % is set by controls: 0 for no effect and ±100 for the full control effect; nearly all actives have a fitted effect of over 60% in size
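Potencies derive from concentration-effect curves fitted to normalized luminescence (CellTiter-Glo) of KB-V1 cells treated for 72 h at 37 degrees C in phenol-red-free DMEM containing 10% FBS.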
PINK1 expr mod = changes PINK1 expression | PINK1 immunofluorescence, high-content cytometry, 24 h | Potency, µM (titrated, usually from 76.6 µM), without a hit: top-dose activation (PINK1 increase), usual class: activators | 410,000 tested, 0.2% active | AID 624263; active = well fitted activation curve with a large enough effect; inconclusive = small, poorly fitted or top-dose-only effect; cell line not stated here; note: % of control where 0% means no effect; nearly all actives have a fitted effect of over 65% in size
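PINK1 protein level read as immunofluorescence by microplate cytometer in a fixed, stained stable cell line after 24 h exposure to five compound concentrations, with CCCP as control.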
SW480 rereplic = induces DNA re-replication in SW480 colon adenocarcinoma cells; 340,000 tested, 1.8% active; Potency, µM (highest dose often 46.1 µM), for the others: at the top dose re-replication activation, most hits filed as activators; SW480 DNA re-replication, Hoechst DNA content imaging, 48 h; note: % of control where 0% means no effect; nearly all actives have a fitted effect of over 55% in size
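Compounds, transferred as 23 nL by pin tool, were incubated with cells for 48 hr; DNA content per nucleus was then quantified by Hoechst staining and fluorescence plate imaging.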
An asterisk follows results filed as active; i = inactive; ? = inconclusive; nt = no result given; ! = repeats disagree; [ ] = dose if it differs, or a comment. Compounds with a hit are over-represented: about 6.8% of the library has one in this group of screens. Unless noted, calls come from the whole dose curve; as a rule, active = well fitted curve in the direction sought with a large enough effect; inconclusive = small, poorly fitted or top-dose-only effect, or another doubt; inactive = no such curve, though single readings can be large; an effect the other way counts as inactive or inconclusive. Potency is the fitted concentration of half-maximal effect.

SMILES	MCF10A rereplic	TSG101-PTAP inh	KB-3-1 cytotox	KB-V1 MDR tox	PINK1 expr mod	SW480 rereplic
COc1ccc(CCNC(=O)CCCn2c(=O)c3ccccc3n(Cc3ccccc3)c2=O)cc1OC	nt	nt	i	i	1%	nt
O=C(Nc1ccc(Br)cc1F)N1CCC2(CC1)Oc1ccccc1C(=O)N2Cc1ccccc1F	nt	nt	nt	nt	1%	nt
CCCCNC(=O)CO/N=C(\C)c1cc2ccccc2o1	25%	82%	i	16µM*	4%	17%
O=C(NC12CC3CC(CC(C3)C1)C2)c1ccc(-c2ccccc2Cl)o1	16µM*	-1%	?	i	5%	9%
CN(C(=O)CSc1nc2ccccc2n1CC(=O)N(C)C1CCCCC1)c1ccc(F)cc1	nt	nt	i	i	2%	nt
O=C(NCCc1ccccc1)c1cccc([N+](=O)[O-])c1	-11%	-4%	i	18µM*	5%	-5%
O=C(NC1CCCC1)c1ccc2c(=O)n(Cc3ccccc3)c(SCc3ccccc3)nc2c1	nt	nt	nt	nt	-1%	nt
COc1cc2nc(N3CCCN(C)CC3)nc(NC3CCN(C)C3)c2cc1OC (stereo not given)	nt	nt	?	i	-1%	nt
CCN(C(=O)c1cc2c(=O)n(CC)c3ccccc3c2s1)c1cccc(C(F)(F)F)c1	nt	nt	i	i	1%	nt
Clc1ccc(C2=Nn3c(nnc3-c3n[nH]c4c3CCC4)SC2)cc1	?	-7%	3.7µM*	3.7µM*	1%	6.5µM*
CC(=O)Nc1ccc(Nc2nc(-c3sc(C)nc3C)cs2)cc1	?	-2%	i	i	8%	-2%
CCOc1ccc2nc(N3CCCC(C(=O)NCc4ccccc4OC)C3)sc2c1 (stereo not given)	nt	nt	i	i	0%	nt
COc1ccc(CNC(=O)c2cccn2-c2nnc(N3CCCC3)s2)c(OC)c1	nt	nt	i	i	0%	nt
CCOC(=O)C(C)n1nc(C)c2sc3ccccc3c2c1=O (stereo not given)	24%	-6%	i	21µM*	12%[38.3 µM]	10%
CN(C)c1ccc(/C=C/c2cc3ccccc3cn2)cc1	nt	nt	1.5µM*	i	nt	nt
COc1cc2cc(OC(C)=O)c3cc4c(cc3c2c(OC)c1OC)OCO4	nt	nt	i	i	1%	nt
Cc1ccc(-c2cc(C(=O)Oc3ccc(C#N)cc3)no2)cc1	nt	nt	i	i	1%	nt
CCC(c1nnnn1-c1ccc2c(c1)OCCO2)N1CCN(c2ncccn2)CC1 (stereo not given)	nt	nt	i	i	4%	nt
O=C(NCCOc1ccccc1)c1ccccc1Cl	-2%	5%	i	?	0%	1%
COc1ccc(S(=O)(=O)N2CCC(C(=O)NCCC(=O)Nc3cccc(Cl)c3)CC2)cc1	21µM*	-2%	i	i	0%	?
C=CCn1c(-c2ccc(Cl)cc2)c[nH]c1=S	18%	-7%	21µM*	23µM*	-2%	?
COC(CNC(=O)c1ccc(N2CCc3ccccc32)c([N+](=O)[O-])c1)OC	?	1%	?	15µM*	11%	-3%
CCN(c1ccccc1)S(=O)(=O)c1ccc(C(=O)NC2CCN(Cc3ccccc3)CC2)cc1	?	5%	16µM*	?	-1%	?
Cc1ccc(-n2nc3c(=O)n(CC(=O)c4ccc(F)cc4)nc(C)c3c2C)cc1	?	-3%	i	2.9µM*	2%	-64%
CCO[C@@H]1OC(C(=O)NCc2nc3ccccc3[nH]2)=C[C@H](C(C)(C)C)[C@H]1CCCO	4.1µM*	-1%	1.3µM*	i	2%	?
SMILES	MCF10A rereplic	TSG101-PTAP inh	KB-3-1 cytotox	KB-V1 MDR tox	PINK1 expr mod	SW480 rereplic
COc1cccc(-c2ccnc(-n3ncc(C(=O)NCc4cccnc4)c3C3CC3)n2)c1	nt	nt	nt	nt	0%	nt
COc1ccc(CNC(=O)C2CC(c3cccc(OC)c3)=NO2)cc1 (stereo not given)	2.8µM*	3%	i	i	2%[38.3 µM]	0%
COc1cc(N2C(=O)CSC23C(=O)N(Cc2ccc(C)cc2)c2ccccc23)cc(OC)c1OC (stereo not given)	nt	nt	i	?	0%	nt
Cc1cccc(OCC(=O)NC(Cc2ccccc2)C(=O)O)c1 (stereo not given)	0%	-1%	i	i	2%	-3%
COc1ccc(NC(=O)C(C)N2c3cccc4cccc(c34)S2(=O)=O)cc1OC (stereo not given)	8.2µM*	-8%	18µM*	5.2µM*	-5%[38.3 µM]	13µM*
CCC(=O)N1CCc2cc(CNS(=O)(=O)c3cc(Cl)ccc3OC)ccc21	nt	nt	nt	nt	1%	nt
Cc1ccc(-n2ncc(C(=O)NCCCN3CCc4ccccc4C3)c2C2CCN(C(=O)OC(C)(C)C)CC2)cc1C	nt	nt	i	i	0%	nt
CN(C)S(=O)(=O)c1cccc(C(=O)Nc2ccccc2Cl)c1	-1%	-11%	i	16µM*	-1%[38.3 µM]	-8%
Brc1ccc(C2Nc3cccc4cccc(c34)N2)o1	15µM*	-8%	i	i	3%[38.3 µM]	1%
CCC(C)c1ccc(O)c(NC(=O)c2cccnc2)c1 (stereo not given)	-13%	1%	i	i	-1%	-7%
CCOC(=O)c1sc(NC(=O)c2ccncc2)c(C#N)c1C	-24%	1%	4.1µM*	2.6µM*	?	-4%
Cn1c(=O)c(NCCc2ccccc2)c2c3c(cccc31)C(=O)c1ccccc1-2	5.8µM*	?	i	i	3%	18µM*
CCCN(CCC)c1ccc(/C=C/c2ccc3cc(OCC)ccc3n2)cc1	?	?	i	i	5%	2.1µM*
Cc1sc(NC(=O)CCl)c(C(=O)c2ccccc2)c1C	?	-3%	?	i	-5%	?
Cn1cccc1/C=C1\SC(=Nc2ccccc2)NC1=O	?	1%	2.3µM*	2.6µM*	7%	?
Cc1ccc(/C=C\c2nccc3c2[nH]c2ccccc23)cc1	9.2µM*	0%	i	i	1%	21µM*
CCOC(=O)c1[nH]c(C)c(/C(O)=C2\C(=O)C(=O)N(CCN3CCOCC3)C2c2cccs2)c1C (stereo not given)	?	-4%	20µM*	?	nt	?
CC(C)CN1CC[C@@]2(CCCN(C(=O)c3cnccn3)C2)C1	nt	nt	nt	nt	0%	nt
COc1ccccc1CNc1nc(NCCOc2ccccc2)c2sccc2n1	nt	nt	?	21µM*	?	nt
N#C/C(=C/c1ccc(O)c([N+](=O)[O-])c1)C(=O)Nc1ccccc1	4.6µM*	-10%	18µM*	?	?	6.5µM*
COc1ccc(CN(C)CC(=O)Nc2sc3c(c2C#N)CCC3)cc1OC	?	-3%	i	i	1%	12µM*
COc1cc(F)ccc1S(=O)(=O)N1CCN(C23CC4CC(CC(C4)C2)C3)CC1	3%	-7%	?	i	0%	0%
CCS(=O)(=O)N1CC(=O)N(c2cccc(Cl)c2)C(C)(C(=O)NC2CCCCCC2)C1 (stereo not given)	nt	nt	nt	nt	2%	nt
